Assay outcomes as filed in PubChem.
Sampled rows, rich in hits. Any-hit rate of the full collection: about 19%.
IL-1B inflam inh: inflammasome signaling inhibition, IL-1 beta readout; THP-1 LPS/ATP IL-1B secretion, AlphaLISA, 16 h; active compounds read low; activity change, % at 57.5 µM; actives 4.7% (n = 360,000); AID 743279; in the data active means activity change below about -50%; inconclusive means mostly about -30% to -49%
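Secreted IL-1B measured by AlphaLISA bead assay after 16 h compound exposure of THP-1 cells; compounds (final up to 57.5 uM) added 1 h before LPS (250 ng/mL) and ATP (1.25 mM) stimulation; lower signal means less secretion.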
TDP1 cell CPT: DT40-hTDP1 cell growth loss with CPT; chicken DT40 Tdp1-/-;hTDP1 cells + 20 nM CPT, ATP luminescence, 48 h; Potency, µM (highest dose often 46.2 µM), for inactives: at the highest dose activity change, negative = growth inhibition, usual class: inhibitors; actives 12% (n = 420,000); AID 686979; further: potency means the concentration at half of the fitted maximal effect; nearly all actives have a fitted effect of over 55% in size
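Cell growth measured by CellTiter-Glo luminescence after a minimum 48 h, 37 C compound exposure with 20 nM CPT in Tdp1-knockout DT40 cells stably expressing hTDP1, seeded 400/well; qHTS titration format.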
HT1080NT lethal: kills 2HG-producing HT-1080-NT fibrosarcoma cells | HT-1080-NT fibrosarcoma viability, CellTiter-Glo ATP luminescence, 48 h | Potency, µM (highest dose often 46.1 µM), for inactives: at the highest dose activity, negative = less viability, usual class: cytotoxic | actives 1.6% (n = 360,000) | AID 686970;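 further: NT is the 2HG producing partner of a matched IDH1 knockdown line; potency means the concentration at half of the fitted maximal effect; 0% = DMSO-treated cells and -100% = media-only wells without cells; nearly all actives have a fitted effect of over 55% in size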
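Compounds were tested in concentration-response format on HT-1080-NT cells for 48 hours at 37 degrees C. Cell viability came from CellTiter-Glo luminescence; curves were classified by r2, response magnitude and activity.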
HT1080 IDH1KD tx: toxicity to HT-1080 IDH1 knockdown cells (counter line); actives 2% (n = 360,000); HT-1080 IDH1 knockdown viability, ATP luminescence, 48 h; AID 686971; Potency, µM (doses to about 46.1 µM), for the others: at the top dose activity, negative = toxicity, hits mostly cytotoxic;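 further: potency means the concentration at half of the fitted maximal effect; 0% = DMSO wells and -100% = cell-free medium wells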
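Cytotoxicity counter-line: IDH1KD HT-1080, 48 h, CellTiter-Glo. Curves classed by r2, magnitude and activity.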
DT40 TDP1 no CPT: qHTS for Inhibitors of human tyrosyl-DNA phosphodiesterase 1 (TDP1): qHTS in cells in absence of CPT; Potency, µM (highest dose often 46.2 µM), without a hit: at the top dose activity change, negative = growth inhibition, actives largely listed as inhibitors; DT40 Tdp1-/- hTDP1 cells, no CPT, ATP luminescence, 48 h; actives 15% (n = 420,000); further: potency means the concentration at half of the fitted maximal effect; nearly all actives have a fitted effect of over 55% in size
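No-CPT arm: Tdp1-/-;hTDP1 DT40 cells (400/well) plus compounds, incubated ≥48 hr at 37 °C. Readout CellTiter-Glo luminescence.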
* marks the source's active call; other numbers are inactive results; ? = inconclusive; nt = not tested or not shown; [ ] = dose if it differs, or a comment. Unless noted, the call rests on the fitted dose curve; in most records, active means well fitted curve in the direction sought with a large enough effect; inconclusive means small, poorly fitted or top-dose-only effect, or another doubt; inactive means no such curve, though single readings can be large; an effect the other way counts as inactive or inconclusive. Unless noted, on the % scale 0 is the no-effect control and ±100 the full control effect.

SMILES	IL-1B inflam inh	TDP1 cell CPT	HT1080NT lethal	HT1080 IDH1KD tx	DT40 TDP1 no CPT
Cc1ccc(NC(=O)c2noc(C(C)C)c2[N+](=O)[O-])cc1	-21	13µM*	-11%	?	18µM*
CC1CCCC(C)N1CCCNC(=O)C1CCCN(c2ncnc3c2nc2n3CCCCC2)C1 (stereo not given)	9	-4%	-5%	11%	-10%
CCCN1C(=O)c2[nH]nc(-c3ccc(OC)cc3)c2C1c1ccccn1 (stereo not given)	nt	?	nt	nt	26µM*
Cc1ccc(-n2ncc(C(=O)O)c2C2CCN(C(=O)OC(C)(C)C)CC2)cc1	15	-9%	20%	10%	-29%
CCCn1c(=O)c2sccc2n2c(CCCC(=O)NCc3ccco3)nnc12	3	-28%	-2%	-9%	-11%
Cc1nnc(NC(=O)CN2CCN(Cc3c(Cl)cccc3Cl)CC2)s1	43	4%	18%	9%	-23%
Nc1cccc2c1C(=O)c1ccc(Cl)cc1C2=O	-16	-3%	-5%	-5%	-12%
CCOC(=O)c1cnc2ccc(C)cc2c1Sc1ccccc1C(=O)OC	-2	?	-28%	?	?
Cc1cc2c(=O)n(C)c(SCC(=O)Nc3ccccc3C)nc2s1	36	?	-2%	-6%	?
COc1ccc(C(C[N+](=O)[O-])c2c(-c3ccccc3)cc3ccccn23)c(OC)c1 (stereo not given)	-11	2.9µM*	?	?	5.2µM*
CCOC(=O)C1(C)CCCN(C(=O)c2c(-c3ccccc3)noc2C)C1 (stereo not given)	18	13µM*	-1%	11%	?
C[C@H]1CN([C@@H](C)CO)C(=O)c2cc(Br)cnc2O[C@@H]1CN(C)C(=O)Nc1ccc(C(F)(F)F)cc1	4	21µM*	-12%	-4%	23µM*
CCCCC1Cc2[nH][nH]c(=O)c2C(c2ccc(Cl)cc2)O1 (stereo not given)	-16	-10%	13%	9%	-27%
CCOc1cc(C(=O)Nc2ccc3c(c2)OCO3)ccc1OC(F)F	-65*	15µM*	-11%	-14%	11µM*
Oc1ccc(/C=N\Nc2cc(N3CCOCC3)nc(N3CCOCC3)n2)c(O)c1	?	21µM*	-18%	-13%	16µM*
O=C(CSc1nc(-c2cccs2)cc(C(F)(F)F)n1)NCCCn1ccnc1	21	-11%	-2%	1%	0%
Cc1cccc(N2CCN(C(=O)c3cc4ccc5cccnc5c4[nH]3)CC2)c1C	nt	23µM*	nt	nt	?
CCOC(=O)c1c(NC(=O)CC)sc(C(C)=O)c1C	-18	?	-1%	-1%	?
O=C(Nc1cccc(C(=O)OCc2cc(=O)n3c4c(sc3n2)CCCC4)c1)c1cccc(Cl)c1	nt	-20%	nt	nt	?
CCC(NC(=O)Cc1c(C)c2cc3c(cc2oc1=O)OC(C)(C)CC3)C(=O)O (stereo not given)	0	10%	18%	19%	11%
COc1ccc2c(c1)CCc1c(C(=O)Nc3cc(C)n(Cc4ccc(Cl)cc4)n3)noc1-2	44	?	17%	16%	?
Cc1nc(-c2ccc(S(=O)(=O)N3CCN(c4cccc(C(F)(F)F)c4)CC3)cc2)co1	nt	?	nt	nt	18µM*
Cc1ccc(S(=O)(=O)N(C)Cc2ccc(C(=O)N/N=C/c3ccc(OC(F)F)cc3)cc2)cc1	10	15µM*	-3%	-9%	21µM*
Cc1cccc(C)c1NC(=O)C(c1ccccc1F)n1c(=O)c(-c2cc3ccccc3[nH]2)nc2ccccc21 (stereo not given)	13	?	?	?	?
Cc1ccc(NS(=O)(=O)c2ccc(-n3cccn3)cc2)c(Cl)c1	26	?	6%	4%	?
SMILES	IL-1B inflam inh	TDP1 cell CPT	HT1080NT lethal	HT1080 IDH1KD tx	DT40 TDP1 no CPT
CCOCCc1c(O)nc(SCC(=O)N2CCOCC2)[nH]c1=O	8	1%	6%	7%	1%
CC1CCN(CC(CS(=O)(=O)c2ccc([N+](=O)[O-])cc2)N2CCC(C)CC2)CC1 (stereo not given)	-76*	2.1µM*	-3%	5%	2.3µM*
CN(c1cccc(NC(=O)Nc2cccc(Cl)c2)c1)S(C)(=O)=O	-25	?	-29%	-2%[9.24 µM]	16µM*
Cn1c(=S)oc2ccccc21	3	24%	15%	10%	-5%
CCCCC(=O)N(C)c1c(CC)nc2c(OCCOc3ccccc3)cccn12	-27	18µM*	0%	0%	26µM*
COc1ccc(/C=C/c2ccnc3ccccc23)cc1	nt	11µM*	nt	nt	32µM*
CCCOc1ccc(F)cc1-c1cc(C(=O)Nc2cc(OC)ccc2OC)[nH]n1	9	-21%	?	-17%	-11%
CC(=O)N1CCN(C(=O)c2cccc(S(=O)(=O)NCc3ccccc3)c2)CC1	7	-2%	-2%	-2%	-8%
CC(C)(C)c1ccc(CC(=O)N2CCC2(C)C(=O)Nc2cnc3ccccc3c2)cc1 (stereo not given)	-10	21µM*	?	?	12µM*
COc1cc2ccccc2cc1C(=O)Nc1cc(C)ccn1	-57*	?	-14%	-17%	?
COc1ccc(-c2cc(-c3ccccc3)n[nH]2)c(O)c1	-93*	-10%	-7%	-20%	-20%
Cc1ccc(CC(Cc2nc3ccccc3[nH]2)c2nc3ccccc3[nH]2)cc1 (stereo not given)	nt	27µM*	nt	nt	27µM*
CCOC(=O)c1ccc(COC(=O)c2cc3ccccc3oc2=O)o1	1	-11%	8%	10%	-13%
CCCN(CC(=O)Nc1ccccc1C)C(=O)c1sc2ccccc2c1Cl	-7	-20%	4%	14%	?
CC(=O)c1sc(N/N=C\c2ccccc2O)nc1C	-74*	1µM*	?	?	0.92µM*
COc1ccc(N2C(=O)CCC2=O)c(OC)c1	2	0%	16%	-9%	26%
CC(=O)N1C[C@H]2CON(C)[C@H]2C[C@H]1c1ccccc1	0	0%	?	8%	4%
COc1ccc(Nc2nc(N)c(C(=O)c3ccc(F)cc3)s2)cc1	-22	0.73µM*	?	1.8µM*	0.58µM*
Cc1cccc(N2C(=O)CCSC23C(=O)N(Cc2ccc(F)cc2)c2ccccc23)c1 (stereo not given)	nt	9.2µM*	nt	nt	6.5µM*
Cc1ccc(C(=O)Nc2ccc3nc(N4CCCCC4)cc(C)c3c2)cc1F	nt	?	nt	nt	23µM*
COc1ccc(CC(=O)Nc2cccc(S(=O)(=O)N3CCCC3)c2)cc1OC	-15	15µM*	-1%	-13%	18µM*
COCC(=O)Nc1cc(C(=O)N2CCN(C)C(c3ccccc3)C2)c2c(c1)nc(-c1ccncc1)n2C (stereo not given)	nt	-7%	nt	nt	-8%
NS(=O)(=O)c1ccc(CCNC(=O)C(=O)C2C(=O)Nc3ccccc32)cc1 (stereo not given)	21	-9%	11%	7%	-5%
Cc1cc(C)c(NC(=O)Cn2c(=O)c3cccn3c3ccccc32)c(C)c1	10	?	4%	7%	-26%
